Abs 340nm: absorbance at 340 nm. compound absorbance at 340 nm, fold over control. fold change at 10 µM. 65,000 tested, under 10 active. AID 708;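 active = at 10 µM dose, initial 340 nm absorbance at least 2 fold that of control wells; inactive = change under 2 fold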;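 note: initial absorbance extrapolated from kinetic A340 decline of NADH oxidation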
Autofluor 339: intrinsic fluorescence of library compounds, ex339/em460 – biochemical, MLSMR library, data from DPM-DC assay, artefact control, profiling panel. 65,000 tested, 5.5% active. AID 709. compound autofluorescence, ex339/em460 nm, NADH buffer; hits give high values; 1 = no-compound wells, NADH background. fluorescence fold increase at 10 µM;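 active = at 10 µM, mean starting fluorescence two-fold or more over control wells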;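 note: signal is the first read of a kinetic run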
MK inhibit: inhibitors of Streptococcus pneumoniae mevalonate kinase | purified MK, PK/LDH-coupled NADH absorbance 340 nm | inhibition, % at 10 µM | 65,000 tested, 0.48% active;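 active = ranked among the strongest by inhibition in the single 10 µM screen, a fixed top-ranked set picked for dose follow-up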
DPM-DC inhibit: S. pneumoniae DPM-DC inhibition | purified DPM-DC, PK/LDH coupled NADH fluorescence | calls only at 10 µM | 65,000 tested, 0.49% active;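 active = the 320 compounds with the highest percent inhibition in the single-dose primary screen, excluding strongly autofluorescent ones, cut at about 32% in these data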;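 note: kinetic rate of NADH fluorescence loss reporting ADP formed by the decarboxylase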
PMK inhibit: inhibitors of Streptococcus pneumoniae phosphomevalonate kinase; purified PMK, PK/LDH-coupled NADH absorbance 340 nm; inhibition, % at 10 µM; 65,000 tested, 0.49% active;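 active = top-ranked compounds by inhibition in the single 10 µM screen, taking a fixed number of the strongest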
NADH coupling: inhibition of NAD/NADH coupling enzymes, library profiling; coupled PK/LDH NADH assays, four targets; IC50, µM (series often up to 10 µM); 65,000 tested, 0.02% active; AID 774;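 active = single-dose screening hits from any of four coupled enzyme assays that gave an IC50 when retested across doses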;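 note: the DPM-DC format reads NADH fluorescence rather than 340 nm absorbance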
Of the large screens only hits and unclear results are named; the others gave an inactive call; [ ] = remark or other dose. The list is not random: actives were taken first. Their share in the collection is about 6.5%.

O=C(OCc1nc2ccccc2c(=O)[nH]1)c1cccs1	none
CC(C)OCCCn1c(=S)[nH]c2cc3c(cc2c1=O)OCO3	none
CCc1nnc(NC(=O)CSc2nnc(Cc3cccn3C)n2C)s1	PMK inhibit 28
O=c1c2cc(N3CCOCC3)ccc2[nH]c(=S)n1CCCN1CCN(c2ccccc2F)CC1	Autofluor 339 3.54, DPM-DC inhibit active
CCc1cc(=O)oc2cc(OCC(=O)N3CCc4ccccc43)ccc12	Autofluor 339 3.23
COC(=O)C1=C(C)OC(N)=C(C#N)C1c1cc(OC)c(OCC(N)=O)cc1Cl (stereo not given)	MK inhibit 48, DPM-DC inhibit active, PMK inhibit 37
CCn1c2ccccc2c2cc(C3C(C#N)=C(N)OC4=C3C(=O)CC(C)(C)C4)ccc21 (stereo not given)	none
Cc1cc(OCCOCCN2CCCC2)ccc1C(C)C	MK inhibit 41.0
O=C1CCCC2=C1C1(CCCCC1)N=C(Nc1nc3ccccc3s1)N2	Autofluor 339 2.3
COc1ccc(S(=O)(=O)NCC(=O)N(CC(=O)NCC2CCCO2)c2ccccc2C)cc1 (stereo not given)	none
Cc1ccc2cc(C(c3nnnn3C(C)(C)C)N3CCCC3)c(=O)[nH]c2c1C (stereo not given)	none
COc1cc(OC)cc(-c2nnc(SCc3c(F)cccc3Cl)o2)c1	none
COC(=O)c1cc(Br)c(=O)n(CCC2=CCCCC2)c1	none
COc1ccc(CNc2oc(COc3ccc(Cl)cc3)nc2C#N)cc1	none
CC(C)C1Cc2[nH]c(=O)c(C(=O)O)cc2CO1 (stereo not given)	none
Cc1nc(COC(=O)c2ccc(S(=O)(=O)N3CCCC3)cc2)cs1	none
COC(=O)c1[nH]c2cc(OC)ccc2c1NC(=O)CCN1CCN(Cc2ccc3c(c2)OCO3)CC1	none
Cc1cc(C)cc(CC2CC(=O)N(c3nc(C)cc(C)n3)C2=O)c1 (stereo not given)	PMK inhibit 25.0
CCOC(=O)c1cc2c(=O)n3cccc(C)c3nc2n(CCc2ccccc2)c1=N	Autofluor 339 2.27, DPM-DC inhibit active[fluoresces]
Cc1ccc(S(=O)(=O)N2CCC(C(=O)Nc3ccccc3N3CCCCC3)CC2)cc1	none
CC1CCc2sc3ncn4nc(C(=O)NCc5ccco5)nc4c3c2C1 (stereo not given)	Autofluor 339 2.02
COc1ccccc1N1CCN(C(=O)c2ccc(Br)s2)CC1	none
CCOC(=O)c1[nH]c2ccc(OCC)cc2c1NC(=O)CN1CCC2(CC1)OCCO2	Autofluor 339 3.9 (not shown: DPM-DC inhibit)
COc1cc2c(N3CCOCC3)cc(O)c(CC(=O)Nc3ccccc3)c2cc1OC	Autofluor 339 3.12 (not shown: DPM-DC inhibit)
Cc1ccc2[nH]c(=O)c(CN(Cc3ccccc3Cl)C(=O)N3CCOCC3)cc2c1	none
O=C(Nc1ccc(F)cc1)N(CCCN1CCOCC1)Cc1cc2cc3c(cc2[nH]c1=O)OCO3	Autofluor 339 2.71, DPM-DC inhibit active, PMK inhibit 27.0
O=C(Nc1c(C(=O)O)oc2ccc(Br)cc12)c1ccccc1	none
COC(=O)C1=C(C)OC(N)=C(C#N)C1c1ccccc1F (stereo not given)	none
Cc1cccn2c(=O)c3cc(C(=O)NC(C)C)c(=N)n(Cc4ccncc4)c3nc12	Autofluor 339 3.7 (not shown: DPM-DC inhibit)
O=C(OCC(=O)N1CCN(C(=O)c2ccco2)CC1)c1cc(-c2ccc(F)cc2)nc2ccccc12	Autofluor 339 2.1 (not shown: DPM-DC inhibit)
CCOC(=O)c1cc2c(=O)n3cccc(C)c3nc2n(Cc2ccccc2Cl)c1=N	none
Nc1nc(SCC(=O)NCc2ccco2)[nH]c(=O)c1-c1ccccc1	none
O=C(CN1CCN(c2ncccn2)CC1)N1CCN(C(c2ccccc2)c2ccccc2)CC1	MK inhibit 49.0
CCOC(=O)C1=C(C)NC2=C(C(=O)CCC2)C1c1cccnc1 (stereo not given)	Autofluor 339 2.1 (not shown: DPM-DC inhibit)
COC(=O)Cc1ccc2c3ccccc3n(C)c2c1	none
CCOC(=O)CSc1nnc(C)n1N	none
Cc1cccc2cc3c(NC(=O)c4ccccn4)nn(C)c3nc12	Autofluor 339 2.1
O=C(c1ccco1)N1CCCC(c2nc(-c3ccc(S(=O)(=O)NCc4ccccc4)cc3)no2)C1 (stereo not given)	none
CCN(CC)c1ccc(NC(=O)CN2CCN(c3ccccc3F)CC2)cc1	none
CCc1nnc(NC(=O)CSc2nnc(COc3ccccc3)n2Cc2ccccc2)s1	DPM-DC inhibit active
COC(=O)C1=C(C)NC2=C(C(=O)CCC2)C1c1ccccn1 (stereo not given)	Autofluor 339 2.1 (not shown: DPM-DC inhibit)
CCn1c(SCC(=O)Nc2nc3ccc(C)cc3s2)nc2c(c1=O)SC(C)C2 (stereo not given)	none
O=C(Nc1nc(-c2cc3ccccc3oc2=O)cs1)c1ccco1	Autofluor 339 2.1 (not shown: DPM-DC inhibit)
O=c1c2cc3c(cc2[nH]c(=S)n1CCN1CCOCC1)OCO3	none
CCOC(=O)C1=C(C)NC2=C(C(=O)CCC2)C1c1cccs1 (stereo not given)	none
Cc1nc(C)c(C(=O)NCc2ccccc2Cl)o1	none
COc1ccc(C2C(C(=O)N3CCOCC3)=C(C)NC3=C2C(=O)CC(C)(C)C3)c(OC)c1 (stereo not given)	Autofluor 339 4.8 (not shown: DPM-DC inhibit)
CCCCS(=O)(=O)c1sc2nc3c(cc2c1N)CCCC3	Autofluor 339 3.3 (not shown: DPM-DC inhibit)
CC1CCC2(CC1)NC(=O)N(CC(=O)NC(=O)NC1CCCC1)C2=O (stereo not given)	none
N#Cc1nc(-c2cccs2)oc1NCc1ccc(Cl)cc1	Autofluor 339 3 (not shown: DPM-DC inhibit)
COc1ccc(CCNc2oc(COc3ccccc3F)nc2C#N)cc1	none
COc1ccc(CN2CCN(c3cc(C)nc4c5c(C)cc(C)nc5nn34)CC2)cc1F	Autofluor 339 3.89 (not shown: DPM-DC inhibit)
CCOC(=O)c1nnn(-c2nonc2N)c1COc1ccccc1	none
COc1ccc2c(c1)c(C(O)CN1CCN(Cc3ccc4c(c3)OCO4)CC1)c(C)n2C (stereo not given)	none
COc1cccc(-c2cc(C(=O)Nc3ccccc3SC)no2)c1	none
CCOC(=O)c1ccccc1NC(=O)CSc1nnc(Cc2cccn2C)n1-c1ccc(C)cc1	Autofluor 339 2
Cc1c(NC(=O)COC(=O)c2cc3c4ccccc4n(C)c3s2)c(=O)n(-c2ccccc2)n1C	Autofluor 339 3.2
COc1ccc2[nH]c(=O)c(CN(CCO)C(=O)c3ccccc3F)cc2c1	Autofluor 339 2.9
Cn1nnnc1Sc1ncnc2scc(-c3ccc(F)cc3)c12	PMK inhibit 29.0
CCn1c2ccccc2c2nc3cc(OC)c(OC)cc3nc21	Autofluor 339 2.7, DPM-DC inhibit active (no result: MK inhibit)
CCC1C(=O)n2nc(-c3ccccc3)cc2N=C1C (stereo not given)	Autofluor 339 2.05
CCc1cc(=O)oc2cc(C)cc(O)c12	none
O=C(c1cc(-c2cccnc2)nc2ccc(Br)cc12)N1CCC2(CC1)OCCO2	none
CNc1oc(-c2ccc(OCc3ccccc3)cc2)nc1C#N	none
CCOC(=O)C1CCN(Cc2ccc(OC)c(C)c2OC)CC1	MK inhibit 48.0
Cc1ccccc1N(CC(=O)NCC1CCCO1)C(=O)C1(C)CC(=O)N=C2C=CC=CN21 (stereo not given)	Autofluor 339 3.3 (not shown: DPM-DC inhibit)
CCn1c(SC(=O)NC2CCCCC2)nnc1-c1cccs1	PMK inhibit 25.0 (not shown: DPM-DC inhibit)
COC(=O)c1ccc(OC(=O)C2CC(=O)N(c3ccc(C)cc3C)C2)cc1 (stereo not given)	none
COC(=O)c1c(N)n(-c2cc(OC)cc(OC)c2)c2nc3ccccc3nc12	Autofluor 339 3.42 (not shown: DPM-DC inhibit)

High-throughput results as filed in PubChem.
